Results published in PubChem BioAssay.
Entries with a potency or affinity are not part of this list. Calls of active or inactive are those of the source. No cut-off is given here; in the data, nearly all actives have IC50 up to about 0.91 µM.

Each compound was assayed against Calcium-dependent protein kinase 4 (Plasmodium falciparum (isolate 3D7)) (UniProt Q8IBS5) (assay: PfCDPK4 kinase inhibitors, biochemical, TCAMS library (AID 1159588)). Conditions: recombinant PfCDPK4, Kinase-Glo ATP depletion luminescence.
Chain of Calcium-dependent protein kinase 4 (Plasmodium falciparum (isolate 3D7)) (Q8IBS5 whole entry, looked up): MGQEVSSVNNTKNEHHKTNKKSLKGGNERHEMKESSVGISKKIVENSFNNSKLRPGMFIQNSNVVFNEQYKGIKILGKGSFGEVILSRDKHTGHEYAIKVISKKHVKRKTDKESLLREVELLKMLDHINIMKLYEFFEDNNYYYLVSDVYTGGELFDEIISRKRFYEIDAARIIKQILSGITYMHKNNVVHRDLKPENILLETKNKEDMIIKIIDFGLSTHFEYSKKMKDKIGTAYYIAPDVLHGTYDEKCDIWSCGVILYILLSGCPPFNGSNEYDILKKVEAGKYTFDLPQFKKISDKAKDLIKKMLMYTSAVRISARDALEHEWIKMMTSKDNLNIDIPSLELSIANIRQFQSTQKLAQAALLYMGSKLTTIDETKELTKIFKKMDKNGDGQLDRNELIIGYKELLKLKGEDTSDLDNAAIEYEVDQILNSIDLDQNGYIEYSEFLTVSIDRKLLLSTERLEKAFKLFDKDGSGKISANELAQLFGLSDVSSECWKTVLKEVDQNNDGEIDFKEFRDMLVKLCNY

outcome, inactive:
COc1ccc2nc(C)cc(NN=Cc3ccccc3Cl)c2c1
COc1ccccc1NC(=O)c1cc(C(=O)c2cc(Cl)ccc2O)cn(-c2ccccc2OC)c1=O
CCc1c(C)nc2nc(Cc3cccc(F)c3)nn2c1N1CCN(c2ccccn2)CC1
COc1ccc(NC(=O)NC2CCN(CCCOc3ccnc4cc(Cl)ccc34)C2)cc1OC (stereo not given)
CN1CCCN(Cc2ccc(-c3cccc(NC(=O)c4ccc(F)cc4)c3)cc2)CC1
Cc1cc(NCC2CCN(CC3CCCCC3)C2)nc(Nc2ccc(Br)cc2)n1 (stereo not given)
Cc1cccc2[nH]c(-c3ccc(-c4cccc(NC(=O)NCc5cccc(F)c5)c4)cc3)nc12
CCOC(=O)C(C)(C)Oc1ccc(C(=C2CC(C)(C)CC(C)(C)C2)c2ccc(O)cc2)cc1
CN(C)CCCN(C)C(=O)c1cc2cc(-c3ccccc3)ccc2n1S(=O)(=O)c1ccccc1
CCN(CC)c1cc(C)c2cc(NC(=O)c3cc(=O)c4ccccc4o3)ccc2n1
COc1ccc(Cl)cc1N1CCN(CCCNC(=O)c2ccc(-c3nc4cc5ccccc5cc4[nH]3)c(F)c2)CC1
O=S(=O)(NCCN1CCCC1)c1cccc(-c2ccccc2CNC2Cc3ccccc3C2)c1
CCCC(C)NC(=O)C(N)Cc1cccc(I)c1 (stereo not given)
CCCCCCCCNc1c2ccc(Cl)cc2nc2ccc(OC)cc12
CN1CCC(C(=O)Nc2cccc(-c3ccc(-c4nc5ccc(C(F)(F)F)cc5[nH]4)s3)c2)CC1
Cc1cc(NCCC(=O)NCCc2ccccc2)nc(NCCc2ccc(F)cc2)n1
CCCC(C)Nc1nc(C)cc(N[C@@H](CC(C)C)C(=O)NCCOc2ccccc2)n1 (stereo not given in full)
CN(C)CCNC(=O)N1CCCN(c2ncnc3cc(-c4ccccc4)sc23)CC1
CC(=O)Nc1cccc(C(=O)Nc2cccc(-c3cccc(-c4nc5ccccc5[nH]4)c3)c2)c1
CC(CN(C)C)C(=O)Nc1ccc(-c2cccc(-c3nc4ccccc4[nH]3)c2)cc1 (stereo not given)
O=C(/C=C/c1ccc(Cl)c(Cl)c1)NCCCCCN1CCC(NC(=O)Nc2ccccc2Cl)CC1
CCc1cc2c(N)nc(N)nc2nc1-c1ccccc1
CC(C)CNCc1cccc(-c2cccc(CNCCCN3CCN(C)CC3)c2)c1
Clc1ccc2c(NCCNc3ccnc4cc(Cl)ccc34)ccnc2c1
CC(C)(C)c1ccc(NC(=O)c2cccc(CN3CCCN(Cc4ccc(F)cc4)CC3)c2)cc1
COc1ccc(CNCc2ccc(F)cc2)cc1-c1ccc(OC)c(S(=O)(=O)NCCN2CCCC2)c1
NC1=NC(c2ccccc2)(c2ccccc2)C(=O)N1CC1CCC1
O=C1C(c2ccccc2)=C(Nc2cc(Cl)cc(Cl)c2)c2ccccc21
Cc1cc(C2CCN(CCCCNC(=O)c3ccc(NC(=O)c4ccc(Cl)cc4)cc3)CC2)c(C)cc1OCc1cccnc1
C=C[C@H]1CN(CCCCCCC)CC[C@H]1CCN(C)c1ccnc2ccc(OC)cc12
COc1ccc(CN(C)CCCSc2ccc(NC(=O)c3cccc4c(=O)cc(-c5ccccc5)[nH]c34)cc2)cc1OC
CC(=O)N1N=C(c2ccc(Cl)cc2)Sc2c1nc(C1CCCCC1)n2C(C)=O
OC(CNc1ccnc(Nc2cccc(Cl)c2)n1)c1cccc(C(F)(F)F)c1 (stereo not given)
CCc1cc(I)c2c(c1)C(NCCCNc1cc(=O)c3ccccc3[nH]1)CCN2 (stereo not given)
O=C1C(c2ccccc2)=C(Nc2ccc(Cl)cc2)c2ccccc21
Cc1cc(CNCCCCCCCNCc2cccc([N+](=O)[O-])c2)ccc1O
Cc1[nH]c2cccc(F)c2c(=O)c1Cc1ccc(Cl)cc1 (tested in a mixture with another compound)
COc1ccc2ncc(F)c(CCN3CCC(CNC(=O)C(=O)c4c[nH]c5ccccc45)CC3)c2n1
O=C(Nc1ccc(Cn2ncc(N3CCCNCC3)c(Cl)c2=O)cc1)Nc1ccc(-c2ccccc2)cc1
CC(=O)N/N=C/[C@H](CCc1ccccc1)NC(=O)[C@H](CC(C)C)NC(=O)c1ccc(OCCN2CCOCC2)cc1
